The source made the active and inactive calls.
Experiments:
[1] = system: Human papillomavirus type 1a protein E7 (residues 44-93); assay: small molecules binding HPV E7 44-93 – biochemical, small-molecule microarray, residues 44-93, 635 nm fluorescence, primary screen (AID 1108); details: fluorescence 635 nm, higher = more signal;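 note: E7 fragment applied at 1 µg/mL in TBST for 1 h at 4 C; score combines spot fluorescence with its signal to noise ratio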
[2] = hepatitis C replication reporter changes, two-sided – Huh7 cells, luciferase reporter, HCV replication inhibitor project, primary screen (AID 1109); details: Huh7 HCV replicon luciferase reporter, 48 h; higher = more signal;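 note: huh7 hepatoma cells harbouring a luciferase neomycin HCV replicon reporter; luciferase luminescence as measure of HCV replicon replication; test concentration not given here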
[3] = target: Left-right determination factor 2 (Homo sapiens) (UniProt O00292); assay: small molecules binding LEFTY2 protein – biochemical, small-molecule microarray, 635 nm fluorescence scan, primary screen (AID 1110); details: higher = more signal
Left-right determination factor 2 (Homo sapiens), sequence (O00292 whole entry, looked up): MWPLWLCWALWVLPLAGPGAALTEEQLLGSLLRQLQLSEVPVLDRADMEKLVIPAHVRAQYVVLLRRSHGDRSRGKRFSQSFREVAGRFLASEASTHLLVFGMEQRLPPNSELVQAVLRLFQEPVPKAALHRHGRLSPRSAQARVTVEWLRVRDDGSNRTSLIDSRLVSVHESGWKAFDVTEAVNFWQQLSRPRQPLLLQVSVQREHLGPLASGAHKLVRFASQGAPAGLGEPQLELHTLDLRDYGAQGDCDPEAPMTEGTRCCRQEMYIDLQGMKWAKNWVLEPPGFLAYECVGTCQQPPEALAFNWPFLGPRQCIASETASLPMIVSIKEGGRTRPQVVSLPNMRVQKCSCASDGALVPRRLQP

[4] = target: Calmodulin-1 (Homo sapiens) (UniProt P0DP23); assay: small molecules binding calmodulin-1 with EGTA – biochemical, small-molecule microarray, Cy5-labelled CALM1, profiling panel (AID 1111); details: Cy5-CALM1 binding fluorescence, higher = more signal;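 note: labelled calmodulin applied in Tris saline Tween buffer holding calcium plus EGTA and DTT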
[5] = target: Calmodulin-1 (Homo sapiens) (UniProt P0DP23); assay: small molecules binding Ca-loaded calmodulin-1 – biochemical, small-molecule microarray, Cy5-labelled CALM1, plus calcium, artefact control for SMM control-protein annotation, profiling panel (AID 1112); details: Cy5-CALM1 binding fluorescence, higher = more signal;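 note: score merges spot fluorescence with signal to noise from triplicate slides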
[6] = probe aWnt5a binding to arrayed compounds – biochemical, biotinylated probe, 635/667 nm fluorescence, primary screen (AID 1113); details: small-molecule microarray, higher = more signal;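 note: score merges 667 nm fluorescence intensity with signal-to-noise per printed feature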
[7] = probe aShh binding to arrayed compounds – biochemical, biotinylated probe, 635/667 nm fluorescence, primary screen (AID 1114); details: small-molecule microarray, higher = more signal;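 note: probe is biotin-labelled aShh protein from a stem cell growth factor screen; measures binding of labelled protein to compounds printed on the slide; score merges feature fluorescence at 667 nm with signal-to-noise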
[8] = probe aNog binding to arrayed compounds – biochemical, biotinylated probe, 635/667 nm fluorescence, primary screen (AID 1115); details: small-molecule microarray, higher = more signal;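 note: probe is biotinylated aNog protein used at 0.15 µg/mL for 1 h at 4 C; z-score combines 667 nm fluorescence of each spot with its signal to noise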
[9] = target: Torsin-1A-interacting protein 1 (Homo sapiens) (UniProt Q5JTV8); assay: compound microarray binding of lysate hLAP1 – cell lysate, small-molecule microarray, COS7 lysate, 635/667 nm fluorescence, primary screen (AID 1116); details: 635 nm fluorescence, higher = more signal
Torsin-1A-interacting protein 1 (Homo sapiens), sequence (Q5JTV8 whole entry, looked up): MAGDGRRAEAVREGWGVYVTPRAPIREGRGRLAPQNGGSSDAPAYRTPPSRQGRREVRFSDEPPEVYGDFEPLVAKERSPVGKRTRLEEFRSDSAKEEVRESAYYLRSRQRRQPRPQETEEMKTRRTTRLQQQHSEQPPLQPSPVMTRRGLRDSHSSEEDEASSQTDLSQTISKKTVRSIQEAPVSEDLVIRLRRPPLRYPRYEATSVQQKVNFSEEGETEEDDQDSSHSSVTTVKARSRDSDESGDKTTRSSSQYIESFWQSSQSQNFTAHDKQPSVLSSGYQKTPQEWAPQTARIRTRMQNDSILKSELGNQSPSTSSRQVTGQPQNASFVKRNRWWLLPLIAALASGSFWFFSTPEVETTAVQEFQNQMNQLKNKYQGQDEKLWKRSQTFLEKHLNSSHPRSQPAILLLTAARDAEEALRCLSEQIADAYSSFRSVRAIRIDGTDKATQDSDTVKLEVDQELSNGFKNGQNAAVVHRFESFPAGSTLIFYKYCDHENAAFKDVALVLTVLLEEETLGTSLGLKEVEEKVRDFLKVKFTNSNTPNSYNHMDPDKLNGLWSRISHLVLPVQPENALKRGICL

[10] = target: Alpha-bungarotoxin (Bungarus multicinctus) (UniProt P60615); assay: compounds binding labelled alpha-BTX control protein – biochemical, small-molecule microarray, Alexa647 label, 635/667 nm fluorescence, artefact control for SMM control protein annotation, profiling panel (AID 1117); details: alpha-BTX-A647 binding fluorescence, higher = more signal
Alpha-bungarotoxin (Bungarus multicinctus), sequence (P60615 whole entry, looked up): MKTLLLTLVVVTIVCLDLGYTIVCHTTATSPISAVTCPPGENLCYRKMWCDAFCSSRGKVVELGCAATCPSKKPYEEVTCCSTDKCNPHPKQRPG

[11] = target: Albumin (Bos taurus) (UniProt P02769); assay: compounds binding labelled BSA control protein – biochemical, small-molecule microarray, Alexa647 label, 635/667 nm fluorescence, artefact control for SMM control protein annotation, profiling panel (AID 1118); details: BSA-A647 binding, fluorescence 635 nm, higher = more signal;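 note: score merges 667 nm emission intensity and signal-to-noise per printed compound spot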
Albumin (Bos taurus), sequence (P02769 whole entry, looked up): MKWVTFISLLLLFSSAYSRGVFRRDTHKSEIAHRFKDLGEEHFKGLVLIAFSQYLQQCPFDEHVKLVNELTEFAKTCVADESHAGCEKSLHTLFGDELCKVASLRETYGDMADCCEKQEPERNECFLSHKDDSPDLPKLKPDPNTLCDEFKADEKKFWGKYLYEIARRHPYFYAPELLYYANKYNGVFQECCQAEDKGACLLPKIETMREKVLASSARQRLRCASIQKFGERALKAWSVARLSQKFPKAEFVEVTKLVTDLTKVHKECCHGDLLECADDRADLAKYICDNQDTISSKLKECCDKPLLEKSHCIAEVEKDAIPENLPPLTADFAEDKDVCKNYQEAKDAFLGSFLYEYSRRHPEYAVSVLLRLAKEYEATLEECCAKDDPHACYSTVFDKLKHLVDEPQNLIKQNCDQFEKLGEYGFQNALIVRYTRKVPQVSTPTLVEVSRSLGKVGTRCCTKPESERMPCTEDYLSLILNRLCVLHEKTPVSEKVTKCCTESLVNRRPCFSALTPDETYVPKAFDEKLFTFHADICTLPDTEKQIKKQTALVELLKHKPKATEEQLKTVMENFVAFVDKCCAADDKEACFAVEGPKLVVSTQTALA

[12] = probe aXIP binding to arrayed compounds – biochemical, NeuroSMM set, 635/667 nm fluorescence, primary screen (AID 1119); details: small-molecule microarray, higher = more signal, called active from +8 up or from −8 down;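 note: probe is the protein aXip251-270 applied at 1 µg/mL to compound-printed slides; binding of probe to printed compounds measured as 667 nm fluorescence plus signal to noise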
[13] = probe aNOTCH3 binding on compound microarray – biochemical, small-molecule microarray, 635/667 nm fluorescence, primary screen (AID 1120); details: higher = more signal;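 note: probe is a biotin-tagged antibody raised against NOTCH3 rather than NOTCH3 protein; score merges spot fluorescence near 667 nm with spot signal to noise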
[14] = probe aNOTCH2 binding on compound microarray – biochemical, small-molecule microarray, 635/667 nm fluorescence, primary screen (AID 1121); details: higher = more signal;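 note: score merges feature fluorescence read at 667 nm with its signal to noise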
[15] = target: Carbonic anhydrase 2 (Homo sapiens) (UniProt P00918); assay: compounds binding carbonic anhydrase 2 – biochemical, small-molecule microarray, Alexa647-labelled CAII, profiling panel (AID 1122); details: CAII-A647 binding fluorescence, higher = more signal
[16] = COS7 lysate on small-molecule microarray, probe aHis, 635 nm (AID 1123); details: COS7 cell lysate, fluorescence, higher = more signal;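 note: z-score combines 667nm fluorescence intensity with signal-to-noise per printed compound spot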
[17] = probe aLAP1 signal on lysate-treated microarray – cell lysate, small-molecule microarray, COS7 lysate, primary screen (AID 1124); details: probe aLAP1, fluorescence, higher = more signal;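 note: lysate comes from COS7 cells expressing LAP1 and is applied at 0.3 µg/mL; score merges spot fluorescence near 667 nm with signal-to-noise over triplicate slides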
[18] = system: Sam68 (KHDRBS1); assay: compounds binding KHDRBS1 protein – biochemical, small-molecule microarray, 635 nm fluorescence, primary screen (AID 1125); details: higher = more signal;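 note: score merges 667 nm channel intensity with signal to noise over triplicate slides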
[19] = system: Chordin-like protein 2 (CHRDL2); assay: compounds binding chordin-like 2 – biochemical, small-molecule microarray, 635 nm fluorescence, primary screen (AID 1126); details: fluorescence 635 nm, higher = more signal;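 note: printed compound slides probed with Chrdl2 protein at 4 µg/mL for 1 h at 4 C; score merges 667 nm emission intensity with signal to noise over three replicate slides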
[20] = target: Concanavalin-A (Canavalia ensiformis) (UniProt P02866); assay: compounds binding concanavalin A lectin – biochemical, small-molecule microarray, Alexa647 label, 635 nm, artefact control for SMM control protein annotation, primary screen (AID 1127); details: ConA-A647 binding fluorescence, higher = more signal;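 note: z combines 667 nm emission intensity with signal-to-noise across three replicate slides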
Concanavalin-A (Canavalia ensiformis), sequence (P02866 whole entry, looked up): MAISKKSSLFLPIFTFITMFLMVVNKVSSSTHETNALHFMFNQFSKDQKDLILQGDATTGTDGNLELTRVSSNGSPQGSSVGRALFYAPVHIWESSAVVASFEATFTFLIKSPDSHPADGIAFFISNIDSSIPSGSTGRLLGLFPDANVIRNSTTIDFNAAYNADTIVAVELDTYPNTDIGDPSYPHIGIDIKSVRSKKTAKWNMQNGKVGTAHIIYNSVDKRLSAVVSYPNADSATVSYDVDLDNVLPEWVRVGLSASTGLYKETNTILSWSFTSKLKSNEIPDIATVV

| SMILES | composite z-score [1] | z-score [2] | composite z-score [3] | composite z-score [4] | composite z-score [5] | composite z-score [6] | composite z-score [7] | composite z-score [8] | composite z-score [9] | composite z-score [10] | composite z-score [11] | composite Z-score [12] | composite z-score [13] | composite z-score [14] | composite z-score [15] | composite z-score [16] | composite z-score [17] | composite z-score [18] | composite z-score [19] | composite z-score [20] |
| --- | --- | --- | --- | --- | --- | --- | --- | --- | --- | --- | --- | --- | --- | --- | --- | --- | --- | --- | --- | --- |
| CC(C)C(=C=CC[C@@H](O)c1ccccc1OCCO)C[C@@H](O)c1cc(Cl)cc(Cl)c1O | 1.48 | -3.27 | 0.744 | 0.341 | -0.538 | -0.0735 | -0.153 | 0.432 | -0.197 | 1.54 | 0.77 | -0.235 (inactive) | 0.156 | -0.147 | 0.68 | 1.76 | 0.632 | 1.26 | 0.784 | 0.612 |
| O=C1O[C@@H](c2ccccc2)[C@@H](c2ccccc2)N2[C@@H](c3ccc(OCCO)cc3)[C@]3(C(=O)Nc4ccc(C#CCCO)cc43)[C@@H](C(=O)Nc3nc4ccccc4s3)[C@H]12 | 1.36 | -1.36 | 0.364 | 0.84 | 0.338 | 0.0219 | 0.0639 | -0.353 | 0.82 | 0.626 | 0.844 | 1.09 (inactive) | 0.289 | -0.148 | 0.458 | 1.48 | 0.426 | 1.3 | 0.324 | 1.09 |
| CO[C@H]1O[C@H](CO)[C@@H](OC(=O)Nc2ccc(C(F)(F)F)cc2)[C@H](OC(=O)Nc2ccccc2-c2ccccc2)[C@H]1OC(=O)Nc1ccccc1-c1ccccc1 | 1.47 | -3.83 | 0.24 | 1.59 | -0.135 | -0.0445 | 0.0121 | -0.136 | 0.731 | 1.36 | -0.792 | 0.259 (inactive) | 0.144 | -0.0406 | 0.693 | 2.22 | -0.244 | 1.3 | -0.0407 | 1.2 |
| COCC(=C=CC[C@@H](O)c1ccc(OCCO)cc1)C[C@@H](O)COCc1ccccc1 | 1.39 | -1.08 | 1 | 0.0268 | 0.473 | 0.0559 | 0.0611 | 0.629 | 0.319 | 0.0353 | 0.769 | -0.727 (inactive) | 0.0528 | -0.0796 | 0.805 | 2.3 | 0.686 | 1.28 | 0.0466 | 0.547 |
| COc1cc2c(cc1O)C(c1ccc(CN3CCCC3)cc1)N(Cc1cccc(OC(F)(F)F)c1)CC2 (stereo not given) | 0.743 | -3.63 | 0.629 | -0.0262 | -0.664 | -0.203 | -0.0522 | 0.0583 | 0.62 | 1.61 | 0.771 | 0.339 (inactive) | -0.0795 | -0.207 | 0.546 | 1.72 | 0.637 | 0.658 | 0.73 | -0.328 |
| O=C1OCCC=C[C@H]2OC34C=CCN(CCN5CCOCC5)C(=O)[C@H]3N(CCCO)C(=O)[C@@H]4C12 (stereo not given in full) | -0.211 | -1.03 | -0.861 | -0.572 | -1.17 | -0.228 | -0.144 | -0.318 | -0.79 | -0.386 | -0.444 | 1.11 (inactive) | -0.155 | -0.171 | 0.0003 | 1.2 | -0.0411 | -0.119 | -0.794 | -0.112 |
| COC(=O)[C@@]1(Cc2ccc(F)cc2)[C@H]2c3cc(C(=O)N(C)C)n(CCN4CCOCC4)c3C[C@H]2CN1C(=O)c1ccccc1 | 0.357 | 0.349 | 0.134 | 0.639 | -0.125 | 0.974 | 0.275 | 0.932 | 0.868 | 0.0194 | 0.851 | -0.34 (inactive) | 0.296 | 0.739 | 0.39 | 2.08 | 0.0192 | -0.0247 | -0.361 | 0.618 |
| CC(c1ccccc1)C(O)C1C=CC2C(=O)N(c3ccccc3)C(=O)C2N1Nc1ccc(C#N)cc1 (stereo not given) | 1.41 | -0.354 | 0.8 | 1.52 | 0.253 | 0.216 | 0.156 | 1.45 | 1.8 | 1.39 | 0.976 | -0.105 (inactive) | 0.609 | -0.0062 | 0.6 | 3.28 | 0.359 | 1.34 | -0.34 | 1.15 |
| COC(=O)Cn1c(C(=O)N(C)C)cc2c1C[C@H]1CN(C(=O)c3ccccc3)[C@@](Cc3ccc(OC)cc3)(C(=O)OC)[C@@H]21 | 1.3 | -1.69 | -0.212 | 0.966 | -0.39 | 0.409 | 0.297 | 2.26 | 1.8 | 0.299 | 0.938 | -0.945 (inactive) | 0.332 | -0.037 | 0.845 | 3.28 | -0.0169 | 1.08 | -0.108 | 0.812 |
| C=C(COC)/C(=C/C[C@H](OC(=O)c1ccncc1)c1cccc(OCCO)c1)c1cnc2ccccc2c1 | -0.378 | -1.56 | 0.791 | 0.697 | -0.64 | -0.0944 | 0.235 | -0.145 | 0.756 | 3.02 | 0.671 | 1.56 (inactive) | 0.279 | -0.0681 | 0.855 | 1.21 | 0.444 | 1.3 | 1.23 | 1.09 |
| CC(C)=CCN(C(=O)C#Cc1ccccc1)[C@H](CO)c1ccccc1 | 1.16 | -4.92 | 0.379 | -0.557 | -0.56 | -0.0346 | -0.16 | -0.302 | 0.58 | 0.14 | -0.105 | -0.0102 (inactive) | 0.0259 | -0.0883 | -0.0216 | 0.506 | 0.0602 | 0.798 | 0.902 | 0.101 |
| CC=CC(O)C1C=CC2C(=O)N(C)C(=O)C2N1NC(=O)OC(C)(C)C (stereo not given) | -1.08 | 0.381 | 0.478 | 0.127 | -0.516 | -0.101 | -0.206 | -0.135 | 0.512 | 0.277 | 1.03 | 0.397 (inactive) | 0.0687 | -0.173 | 0.774 | 0.439 | 0.826 | -0.0008 | 0.204 | 0.0815 |
| COc1cc(OC)c(C(O)C2C=CC3C(=O)N(c4ccccc4)C(=O)C3N2Nc2ccccc2F)cc1Br (stereo not given) | 1.31 | -1.17 | -0.137 | 1.96 | 0.764 | -0.0462 | 0.279 | 1.62 | 1.63 | 1.92 | 0.89 | 0.476 (inactive) | 0.378 | -0.0664 | 0.693 | 2.91 | 0.408 | 1.34 | -0.577 | 1.1 |
| NC(=O)NCC#Cc1ccc2c(c1)[C@]1(C(=O)N2)[C@H](C(=O)N2CCCCCCC2)[C@H]2C(=O)O[C@H](c3ccccc3)[C@H](c3ccccc3)N2[C@@H]1c1ccc(O)cc1 | 0.0787 | -1.13 | 0.953 | 2.38 | 0.509 | 0.754 | 1.54 | 2.78 | 2.19 | 2.01 | 0.408 | -0.573 (inactive) | 1.38 | 0.796 | 0.341 | 1.2 | 0.624 | 1.07 | 1.2 | 1.09 |
| O=C(NCC(F)(F)F)[C@@H]1c2ccccc2C(=O)N(CC23CC4CC(CC(C4)C2)C3)[C@H]1c1ccc(CO)cc1 | 1.02 | -1.83 | 0.355 | 0.579 | -0.715 | -0.0398 | 0.136 | -0.222 | 0.613 | -0.523 | 0.15 | 0.251 (inactive) | 0.0981 | -0.147 | 0.25 | 0.699 | 0.622 | 1.27 | 0.162 | 0.734 |
